Source: PubChem (several laboratories)
E coli growth-1: inhibitors of Escherichia coli growth. OD600 absorbance (concentration not given with the values). 0.21% of 330,000 active. OD600, 23 h; stronger effect = lower value. AID 1053175;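 active means OD600 absorbance below the run mean of sample wells minus 3.6 SD, in any replicate, cut at about 0.56 in these data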
phage Ecoli inh: E. coli growth loss with phage present; growth absorbance; inhibition, % at 11.9 µM; 0.26% of 360,000 active; in the data active means inhibition above about 11%
AddAB inh: less growth of phage-infected E. coli with AddAB | E. coli expressing H. pylori AddAB, absorbance growth | inhibition, % at 11.9 µM | 0.29% of 330,000 active; in the data active means inhibition above about 12%;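 further: 0% = vehicle wells of infected cells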
PfHsp90 set2: reduces growth (ATP signal) of yeast expressing P. falciparum Hsp90; inhibition, % at 9.4 µM; S. cerevisiae expressing PfHsp90, BacTiter-Glo ATP, 48 h; yeast lacking PDR1 and PDR3 efflux regulators; 0.32% of 310,000 active;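 active means every replicate shows inhibition above about 80%, whatever the replicate mean, limit read from the data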;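 further: 0% = DMSO neutral controls and 100% = 20 µM radicicol positive controls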
E coli growth-2: bacterial growth inhibition, counter-screen for AddAB inhibitors; AID 449728; inhibition, % at 11.9 µM; 0.27% of 330,000 active; E. coli V3065 growth, OD600 absorbance, 18 h;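 active means inhibition above the campaign's mean inhibition across all tested compounds plus 3 SD, cut at about 9.9% in these data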;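 further: uninfected addAB+ strain grown without phage in ampicillin broth; 0% = DMSO wells and 100% = ciprofloxacin 0.95 µg/ml wells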
Tat transport: inhibitors of E. coli Tat protein transport. inhibition, % at 10 µM. 0.036% of 340,000 active. E. coli MC4100 TorA-mCherry Tat export, fluorescence;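 active means mean replicate inhibition at least 50% and at least half of replicates individually reaching 50%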;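 further: exported cargo escapes ClpAP degradation while cytoplasmic cargo is degraded and loses fluorescence; 0% = median of neutral control wells and 100% = median of NaSCN control wells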
AddAB conf: confirmation screen: growth loss of phage-infected E. coli expressing H. pylori AddAB; shares compounds with AddAB inh; E. coli V3065 expressing H. pylori AddAB, T4 phage, OD; T4 phage with gene 2 nonsense mutations; inhibition, % at 11.9 µM; 64% of 880 active; AID 488942;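 active means mean inhibition above a set limit taken from the earlier primary screen, cut at about 13% in these data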;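 further: higher means less bacterial growth since AddAB block lets phage replicate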
RecBCD counter: reduces growth of phage-infected RecBCD+ E. coli, AddAB inhibitor counter-screen; shares compounds with AddAB inh; AID 488955; inhibition, % at 11.9 µM; E. coli V66 + mutant T4 phage, OD growth; 73% of 880 active;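 active means mean inhibition above the mean of solvent-only control wells plus 3 SD, cut at about 4% in these data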;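 further: optical density read after an 18 h incubation at 37 °C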
Bact viability: counter-screen: bacterial growth inhibition | 35% of 880 active | bacterial viability, absorbance (AddAB counterscreen) | AID 488956 | inhibition, % at 11.9 µM | shares compounds with AddAB inh; in the data active means inhibition above about 25%
An asterisk follows results filed as active. A selection: hits, their analogues and other compounds. The true share with any hit is near 0.69%.

CCCCCCCCOC(=O)c1cc([N+](=O)[O-])c(Sc2ncnc3nc[nH]c23)c([N+](=O)[O-])c1 was read as phage Ecoli inh 1.2, PfHsp90 set2 106.5* and Tat transport -2.6.
For COc1ccc(C=NNC(=O)CN(c2ccc(OC)cc2)S(=O)(=O)c2ccccc2)cc1 the results were E coli growth-1 0.627.
Screening CC(=O)Oc1cc2cccc(OC(C)=O)c(=O)c2c(OC(C)=O)c1OC(C)=O returned E coli growth-1 0.644, AddAB inh 18.0*, PfHsp90 set2 8.5, E coli growth-2 13.7*, Tat transport 0.1, AddAB conf 25.2*, RecBCD counter 19.4* and Bact viability 14.6.
For CCOC(=O)C(CC)Sc1nc2c(cnn2-c2ccc(F)cc2)c(=O)[nH]1 (configuration not stated) the results were E coli growth-1 0.643, phage Ecoli inh 0.9, AddAB inh 1.3, PfHsp90 set2 7.8, E coli growth-2 -0.1 and Tat transport 1.7.
`CCCNC(=O)Cn1c(=O)oc2cc(S(=O)(=O)N3CCCC3)ccc21` gave E coli growth-1 0.757, phage Ecoli inh -1.5, AddAB inh 54.9*, PfHsp90 set2 3.1, E coli growth-2 37.5*, Tat transport 0.2, AddAB conf -1.6, RecBCD counter -0.6 and Bact viability -3.7.
For CN(C)N=C/C=C1\CCC/C(=C/c2cccs2)C1=O the results were E coli growth-1 0.709.
For FC(F)(F)c1ccc(C=NNC(=S)NC2CCCCC2)cc1 the results were E coli growth-1 0.688.
Screening CCC[C@@H](CN1CCC[C@H]1CN1C(N)=NC[C@H]1CC(C)C)N1C[C@@H](Cc2ccccc2)N(CCc2ccc(Cl)c(Cl)c2)C1=N returned E coli growth-1 0.0585*, phage Ecoli inh 0.7, AddAB inh 4.5, PfHsp90 set2 25.0, E coli growth-2 8.0 and Tat transport 0.0.
Screening CCC(O)(CC)C(=O)NN=Cc1cc(Br)cc(Br)c1O returned E coli growth-1 0.646.
Screening CCC(Sc1nc2c(cnn2-c2ccc(Cl)cc2)c(=O)[nH]1)C(=O)OC (configuration not stated) returned E coli growth-1 0.84, phage Ecoli inh 1.5, AddAB inh 96.7*, PfHsp90 set2 -45.0, E coli growth-2 43.1*, Tat transport -11.7, AddAB conf -0.4, RecBCD counter 1.1 and Bact viability -0.1.
Screening CC(=O)NC1CCCN(O)C(=O)/C=C(\C)CCOC(=O)C(NC(C)=O)CCCN(O)C(=O)/C=C(\C)CCOC(=O)C(NC(C)=O)CCCN(O)C(=O)/C=C(\C)CCOC1=O (configuration not stated) returned AddAB inh 21.3*, E coli growth-2 16.2*, AddAB conf 14.0*, RecBCD counter 15.4* and Bact viability 6.2.
Screening O=C(CN1C(=O)S/C(=C\c2ccc(Cl)cc2)C1=O)NNC(=O)c1ccccc1O returned E coli growth-1 0.684, phage Ecoli inh 8.8, AddAB inh 15.8*, PfHsp90 set2 -6.0, E coli growth-2 6.1, Tat transport -2.7, AddAB conf 8.8, RecBCD counter 5.5* and Bact viability 9.2.
O=C(NNC1=C(C(=O)C(F)(F)F)CCC1)c1cccc(Cl)c1 was read as E coli growth-1 0.713, phage Ecoli inh 5.7, AddAB inh 4.0, PfHsp90 set2 50.8, E coli growth-2 0.3 and Tat transport 5.3.
CCN1CCCC1CN(Cc1cc2ccc(C)cc2[nH]c1=O)C(=S)Nc1ccc(OC)cc1 (configuration not stated) was read as E coli growth-1 0.683, phage Ecoli inh 3.6, AddAB inh 2.1, PfHsp90 set2 0.1, E coli growth-2 -1.3 and Tat transport 11.2.
`N#CCC(Cc1ccccc1)N1CCC(NC(=O)OCc2ccccc2)CCC1=O` (configuration not stated) gave E coli growth-1 0.69.
Screening Cc1ccc(NC(=O)/C=C/c2cccc(C(F)(F)F)c2)cc1 returned E coli growth-1 0.656, phage Ecoli inh -1.6, AddAB inh 0.5, PfHsp90 set2 -16.6, E coli growth-2 -1.4 and Tat transport -0.6.
Screening O=C(NCc1ccc2c(c1)OCO2)c1ccccc1 returned E coli growth-1 0.7, phage Ecoli inh 3.7, AddAB inh 0.4, PfHsp90 set2 -25.6, E coli growth-2 -0.6 and Tat transport -2.1.
For O=C1c2cccc(O)c2C(=O)c2c(O)cccc21 the results were AddAB inh -3.3 and E coli growth-2 -3.4.
`Cn1cc(S(=O)(=O)N2CCOCC2)cc1C(=O)Nc1ccc(Cl)cc1` gave E coli growth-1 0.722, phage Ecoli inh 2.1, AddAB inh 1.3, PfHsp90 set2 6.4, E coli growth-2 -0.3 and Tat transport -1.0.
Screening COc1ccc(-c2nn(-c3ccccc3)cc2C(=O)N2CCN(S(=O)(=O)c3ccccc3C#N)CC2)cc1 returned E coli growth-1 0.718, phage Ecoli inh -0.1, AddAB inh -3.1, E coli growth-2 1.7 and Tat transport 2.7.
O=C(N/N=C/c1c(O)ccc2ccccc12)c1ccc(Br)o1 was read as phage Ecoli inh 16.2*, AddAB inh 21.4*, PfHsp90 set2 22.0, E coli growth-2 23.3*, Tat transport -9.6, AddAB conf 15.2*, RecBCD counter 17.1* and Bact viability 10.7.
`O=C(NN=Cc1cc([N+](=O)[O-])ccc1O)c1cccc(NC(=O)c2cccc(Cl)c2)c1` gave E coli growth-1 0.681.
`CCc1nnc(NS(=O)(=O)c2ccc(N/C=C\C(=O)c3ccc(C)cc3)cc2)s1` gave E coli growth-1 0.773, phage Ecoli inh 10.3, AddAB inh 19.8*, PfHsp90 set2 -11.1, E coli growth-2 12.6*, Tat transport -0.1, AddAB conf 0.4, RecBCD counter 2.4 and Bact viability 0.7.
COc1ccc(-n2c(Cc3cccn3C)nnc2SCC(=O)Nc2nc(C)cs2)cc1 was read as E coli growth-1 0.729, phage Ecoli inh 3.3, AddAB inh 15.4*, PfHsp90 set2 -0.3, E coli growth-2 8.8, Tat transport 27.4, AddAB conf -1.1, RecBCD counter -0.9 and Bact viability -2.4.
`NNC(=O)c1cccc(Cn2cc(Br)c([N+](=O)[O-])n2)c1` gave E coli growth-1 0.637, phage Ecoli inh 9.2, AddAB inh 27.2*, PfHsp90 set2 0.4, E coli growth-2 23.9*, Tat transport -3.5, AddAB conf 97.1*, RecBCD counter 11.7* and Bact viability 67.0*.
`NCC1OC(OC2C(N)CC(N)C(OC3OC(CO)C(O)C(N)C3O)C2O)C(N)CC1O` (configuration not stated) gave E coli growth-1 0.677.
`CNC(=O)NN=C(N)c1ccccn1` gave E coli growth-1 0.638.
`Cc1occc1C(=O)N/N=C/c1c(O)ccc2ccccc12` gave phage Ecoli inh 10.0, AddAB inh 17.3*, PfHsp90 set2 29.9, E coli growth-2 14.0*, Tat transport 2.0, AddAB conf 17.1*, RecBCD counter 15.8* and Bact viability 8.7.
Screening Cc1cccc(NC(=O)NC(C)C(c2cccs2)N2CCOCC2)c1 (configuration not stated) returned E coli growth-1 0.73, phage Ecoli inh 4.5, AddAB inh 99.5*, PfHsp90 set2 -10.9, E coli growth-2 99.2*, Tat transport -9.9, AddAB conf -0.8, RecBCD counter 2.3 and Bact viability 2.5.
Screening CCn1cc(C(=O)OC)c(=O)c2ccc(C)nc21 returned E coli growth-1 0.701, phage Ecoli inh 3.7, AddAB inh 1.6, PfHsp90 set2 42.3, E coli growth-2 3.0 and Tat transport 2.9.
